# Test results as given in PubChem BioAssay AID651820 (National Center for Advancing Translational Sciences (NCATS), 2012).
# In all, about 340,000 compounds went through this assay and about 12,000 (3.5%) were called active. About 18% were inconclusive and are not listed. Calls come from the whole dose curve; as a rule, active = well fitted inhibition curve with a large enough effect; inconclusive = small, poorly fitted or top-dose-only effect, or another doubt; inactive = no such curve, though single readings can be large or run the other way. The entries come from a sample that favours actives as a whole. Where a call stands in place of a potency, no number is given.
# Assay: qHTS Assay for Inhibitors of Hepatitis C Virus (HCV)
# Conditions: Huh7.5.1 HCVcc-Cre infection, luciferase reporter, 44 h; series mostly up to 41.8 µM
# Outline: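 1,000 cells/well; 4 h culture; + compound; + HCVcc-Cre (~0.5 moi); 44 h; luciferase substrate, RT 15 min; read 15 sec.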
# Potency is the fitted concentration of half-maximal effect.
SMILES,Potency,"activity change, negative = inhibition"
CC1(C)CC(=O)c2ccc(O)cc2O1,inactive,
CCN(C(=O)COC(=O)CCC(=O)c1cccs1)C1CCCCC1,inactive,
CN(C(=O)c1cccc(NC(=O)Cc2ccc(NC(=O)C3CCN(C(=O)C4CCCCC4)CC3)cc2)c1)C1CCC1,,-11.4% [at 8.37 µM] (inactive)
Cc1ccc(Nc2nc(CSc3nnc(-c4ccncc4)n3-c3ccccc3C)cs2)cc1,10 µM (active),
Cc1cccc(C(=O)OCC(=O)Nc2sc3c(c2C#N)CCC3)c1,inactive,
CCCn1c(C)cc(-c2csc(NC(=O)CCc3nc4ccccc4c(=O)[nH]3)n2)c1C,,-6.01% [at 8.37 µM] (inactive)
CCOC(=O)C(=Cc1ccccc1OC)C(=O)OCC,25.1 µM (active),
Cc1ccsc1C(=O)NNC(=O)COc1ccc(Br)cc1,inactive,
Cc1ccc(C)c(NC(=O)COC(=O)Cn2c(C)csc2=O)c1,inactive,
Cc1ccc2nc(-c3ccc(NC(=O)c4cccnc4)cc3)oc2c1,10 µM (active),
Cc1nc2sc(C(=O)c3ccccc3)c(N)c2c2c1CCCC2,25.1 µM (active),
CC(=O)Nc1cccc(C(=O)Nc2nc(C)cs2)c1,inactive,
Cc1cc(NC(=O)CSc2nnnn2-c2ccc(F)cc2)no1,inactive,
CSc1nc(-c2ccccc2)nc(C(Cl)Cl)n1,3.98 µM (active),
O=C(C1CCCO1)N1CCN(C(=S)Nc2cccc(Cl)c2)CC1 (centres undefined),inactive,
CC(C)Cc1nnc(NC(=O)CCNC(=O)c2ccccc2Cl)s1,inactive,
COc1ccc(NC(=O)CN(C)C(=O)/C=C/c2cn(Cc3ccccc3)nc2-c2cccnc2)cc1,inactive,
Cc1c(C)n2c(SCC(=O)N3CCCC3)nnc2[nH]c1=O,inactive,
COc1cc(C(=O)Nc2nccs2)cc(OC)c1OC,14.1 µM (active),
COc1ccccc1N1CCN(c2nc(C)cc(=O)[nH]2)CC1,inactive,
O=C(OCCOc1ccccc1F)c1cc(S(=O)(=O)N2CCOCC2)ccc1F,inactive,
O=C(OCCOc1ccccc1Cl)c1cc(S(=O)(=O)N2CCCCC2)ccc1N1CCOCC1,2.51 µM (active),

SMILES,Potency,"activity change, negative = inhibition"
CCOC(=O)C/C(C)=N\Nc1ccc([N+](=O)[O-])cc1[N+](=O)[O-],inactive,
COc1ccccc1CCC(=O)NNC(=O)c1ccncc1,inactive,
Cc1cccc(NC(=O)c2ccccc2NC(=O)C(C)(C)C)n1,inactive,
NC(=O)c1ccc(CN2CCC(Cc3ccccc3)CC2)cc1,11.2 µM (active),
S=C(Nc1ccc(Cl)cc1Cl)N1CCCC1,inactive,
C#CCNc1ccc(C(=O)OCC)cc1,inactive,
Cc1ccc2c(c1)C1CN(C)CCC1N2C(=O)c1ccccc1NS(=O)(=O)c1ccc(F)cc1C (centres undefined),inactive,
Cc1noc(C)c1S(=O)(=O)N(C)C[C@H]1Oc2c(NC(=O)Nc3ccc4c(c3)OCO4)cccc2C(=O)N([C@H](C)CO)C[C@@H]1C,inactive,
C[C@H](CO)N1C[C@H](C)[C@@H](CN(C)C(=O)Nc2ccc3c(c2)OCO3)Oc2c(cccc2N(C)C)C1=O,inactive,
COc1ccc(NS(=O)(=O)c2ccc(C)c(C(=O)NCC(c3cccs3)N3CCOCC3)c2)cc1 (centres undefined),inactive,
CC(C)(CNC(=O)CNC(=O)C1CCCCC1)N1CCOCC1,inactive,
NC(=O)Cc1nc2scc(-c3ccc(Cl)cc3)c2c(=O)[nH]1,inactive,
Brc1ccc2nc(N3CCCC3)sc2c1,11.2 µM (active),
O=C1N[C@@H](Cc2ccccc2)C(=O)N2[C@@H]3N(S(=O)(=O)c4ccc(F)cc4)c4ccccc4[C@]3(Br)C[C@@H]12,inactive,
CCCCn1c(N)c(N(CC(C)C)C(=O)C2CSC3(C)CCC(=O)N23)c(=O)[nH]c1=O (centres undefined),inactive,
CC(=O)NC(CC(=O)Nc1ccc(S(=O)(=O)N2CCOCC2)cc1)c1ccccc1 (centres undefined),inactive,
Cn1c(SCC(=O)N2CCCc3ccccc32)nc2ccccc2c1=O,12.6 µM (active),
Cc1ccc(CN(C)CC(=O)Nc2cccc([N+](=O)[O-])c2)o1,inactive,
O=Cc1cn(Cc2ccccc2)nc1-c1cccnc1,inactive,
O=C(OCC(=O)N1CCCCCC1)c1ccc(Cl)nc1,inactive,
COc1ccc(N2CCN(C(=O)CNC(=O)c3ccc(Br)o3)CC2)cc1,inactive,
COc1ccc([N+](=O)[O-])cc1-c1nc2ccccc2nc1-c1ccccc1,inactive,

SMILES,Potency,"activity change, negative = inhibition"
COC(=O)c1sccc1NC(=O)c1cc(OC)c(OC)c(OC)c1,inactive,
CCCCCCCCn1c2c(c(=N)c3c1CCC3)CCCC2,3.98 µM (active),
COc1ccc(CCNC2=C(Cl)C(=O)N(Cc3ccccc3)C2=O)cc1OC,12.6 µM (active),
O=C(Cc1ccccc1)NNC(=O)C1CCN(c2ncccn2)CC1,inactive,
O=C1CC(c2ccccc2)C(c2ccccc2)=NN1 (centres undefined),inactive,
COc1ccc(C2(C)ON(c3ccccc3C(F)(F)F)C2=O)cc1 (centres undefined),inactive,
Cc1ccc(SCC(=O)Nc2nncs2)cc1,inactive,
COc1ccc(N=C2C=CC(=O)O2)cc1,inactive,
O=C(COC(=O)c1cccc(Cl)c1)NC(=O)NCc1ccccc1,inactive,
Cc1ccc(S(=O)(=O)c2ccc(Oc3ccccc3)cc2)cc1,inactive,
Cc1cc(-c2cccs2)nc(-n2cccc2)n1,5.01 µM (active),
C[C@H]1CN([C@@H](C)CO)C(=O)Cc2cc(NS(C)(=O)=O)ccc2O[C@@H]1CN(C)CC1CC1,inactive,
CCc1ccc(C(=O)C(C)OC(=O)CN2C(=O)NC3(CCCC3)C2=O)cc1 (centres undefined),inactive,
CC1CCCCC12NC(=O)N(CC(=O)Nc1ccc(S(=O)(=O)Nc3ncccn3)cc1)C2=O (centres undefined),inactive,
Cc1nn(-c2ccc([N+](=O)[O-])cc2)c(N)c1-c1ccccc1,inactive,
Clc1ccc(CN2CCN(/N=C/c3cccnc3)CC2)cc1,inactive,
O=C(Cn1nnc(-c2ccccc2)n1)NC(=O)NC1CCCC1,inactive,
COc1ccc(-c2csc(Nc3ccc(O)cc3)n2)cc1,12.6 µM (active),
O=C(CCN1C(=O)c2ccccc2C1=O)NCCCn1ccnc1,inactive,
Cc1cc(=O)n2nc(N3CCC(C(=O)Nc4c(F)c(F)c(F)c(F)c4F)CC3)sc2n1,inactive,
